Data taken from PubChem BioAssay (NCI).
Several values for one entry are separate records, joined by “and”; a condition that tells them apart may be missing. Equal entries are not always repeated. This is part of a sample that, as a whole, favours compounds with a hit. Of some 79,000 tested, about 15% had one in any assay. Activity calls are given as the source filed them. Cut-off read from the data, not from the text of the source: active = growth inhibition above about 70%; inactive = the rest. Where a SMILES comes first, the peptide text is derived from it. [ ]: non-standard residue; d: D form. The star is where a group is joined. NMeF = CN[C@@H](Cc1ccccc1)C(=O)O; NMeV = CN[C@H](C(=O)O)C(C)C; Boc = CC(C)(C)OC(=O)*; OBn = c1ccc(CO*)cc1

What was measured:
[1] = NCI Yeast Anticancer Drug Screen. Data for the rad50 strain (AID 155);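 note: 0% = growth of vehicle-only cultures of the same strain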; conditions: S. cerevisiae rad50 strain growth inhibition, stronger effect = higher value; at 50.0 µM unless noted
Summary of the method: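 Readout: growth inhibition relative to vehicle-treated cultures. Compound exposure was carried out in a genetically defined yeast strain deficient in DNA damage repair.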

[2] = NCI Yeast Anticancer Drug Screen. Data for the mec2-1 strain (AID 157); conditions: S. cerevisiae mec2-1 strain, stronger effect = higher value; at 50.0 µM unless noted
Summary of the method: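 Cells of the genetically defined mec2-1 yeast strain are incubated with test compound. Inhibition of growth is calculated against vehicle-treated controls.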

[3] = NCI Yeast Anticancer Drug Screen. Data for the sgs1 mgt1 strain (AID 161);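 note: 0% = growth of cultures given vehicle only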; conditions: S. cerevisiae sgs1 mgt1 strain, stronger effect = higher value; at 50.0 µM unless noted
Summary of the method: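 Genetically altered yeast, compound exposure, growth inhibition relative to vehicle.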

[4] = NCI Yeast Anticancer Drug Screen. Data for the cln2 rad14 strain (AID 165);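 note: 0% = growth equal to vehicle treated cultures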; conditions: S. cerevisiae cln2 rad14 strain, stronger effect = higher value; at 50.0 µM unless noted
Summary of the method: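 The screen exposed genetically defined yeast (cln2 rad14) to test compounds and scored growth inhibition relative to vehicle-treated controls.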

[5] = NCI Yeast Anticancer Drug Screen. Data for the bub3 strain (AID 167); conditions: S. cerevisiae bub3 mutant strain, stronger effect = higher value; at 50.0 µM unless noted
Summary of the method: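 Readout: yeast growth inhibition, expressed relative to vehicle-only wells. The test organism is a mutant strain from a panel with lesions in DNA repair or checkpoint genes.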

[6] = NCI Yeast Anticancer Drug Screen. Data for the mlh1 rad18 strain (AID 175); conditions: S. cerevisiae mlh1 rad18 strain growth inhibition, stronger effect = higher value; at 50.0 µM unless noted
Summary of the method: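 Compound-treated yeast growth, normalised to vehicle controls. Strain bears defined DNA repair mutations.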

Measured: growth inhibition

COc1cc2c(cc1OC)C1Cc3ccccc3CCN1CC2 (stereo not given)
inactive: [1] -23.4% | [2] -7.1% | [3] -16.8% | [4] -23.8% | [5] -9.95% | [6] -19.4%

CCCOc1cc2c(cc1C(C)c1ccc(OC)c(C)c1)OCO2 (stereo not given)
inactive: [1] -3.55% | [2] 3.45% | [3] -6% | [4] -87.7% | [5] 4.55% | [6] 4.15%

O=C(OCC(OC(=O)c1ccccc1)C1OCOC2COCOC21)c1ccccc1 (stereo not given)
inactive: [1] 3.35% | [2] -1.3% | [3] -5.6% | [4] -24.2% | [5] 0.45% | [6] 11.4%

CN1N=C(c2ccncc2)OC1c1cccc(F)c1 (stereo not given)
inactive: [1] -58% | [2] -45.4% | [3] -25.6% | [4] 6.5% | [5] 4.9% | [6] -16%

Cn1c2ccc3cc2c(=S)c2cc(ccc21)OCCOCCOCCOCCOCCO3
inactive: [1] 32.1% | [2] -16% | [3] 0.65% | [4] -17% | [5] -13.3% | [6] 9.85%

Cc1ccc(-c2ccc(C)cc2C(=O)O)c(C(=O)O)c1
inactive: [1] -21.8% | [2] 1% | [3] 4% | [4] -28.1% | [5] -2.5% | [6] -15.3%

CC(=O)N1C=CC(=Cc2ccccc2)C=C1
inactive: [1] -0.15% | [2] 5.55% | [3] -30.6% | [4] -1.25% | [5] 12.8% | [6] 3.95%

CC1(C)C(=O)C=C(c2ccccc2)C1(O)c1ccccc1 (stereo not given)
inactive: [1] -9.45% | [2] -29.9% | [3] 16.9% | [4] 5.35% | [5] 22.4% | [6] -38.5%

CC1(C)OC2C(/C=C\C(=O)c3ccccc3)OC(n3ccc(=O)[nH]c3=O)C2O1 (stereo not given)
inactive: [1] -36.6% | [2] 10.3% | [3] 5.6% | [4] 13.4% | [5] -1.55% | [6] -1.5%

CC(C)[C@@H](C(=O)N1CCC[C@H]1C(=O)OCc1ccccc1)N(C)C(=O)[C@H](C(C)C)N(C)C(=O)[C@H](Cc1ccccc1)N(C)C(=O)[C@H](NC(=O)OC(C)(C)C)C(C)C (Boc-[dV][NMeF][NMeV][NMeV]P-OBn)
inactive: [1] -41.9% | [2] -42.1% | [3] -38.2% | [4] -38.1% | [5] -42.6% | [6] -36.3%

Cc1nc(-c2cccnc2)sc1C(=O)CC(=O)C(=O)Nc1cccc(NC(=O)C(=O)CC(=O)c2sc(-c3cccnc3)nc2C)n1
inactive: [1] 20.2% | [2] -0.75% | [3] -21.6% | [4] 0.1% | [5] -12.9% | [6] 6.85%

COc1ccc(C(=O)C(=O)c2ccccc2Cl)cc1
inactive: [1] 11.4% | [2] 14.9% | [3] 9.55% | [4] 13.3% | [5] 17.8% | [6] 10.9%

CSCCC(NC(=O)OCc1ccccc1)C(=O)O (stereo not given)
inactive: [1] -31.4% | [2] -0.6% | [3] 5.05% | [4] -25.2% | [5] -4.5% | [6] -4.45%

NNC(=O)Oc1cccc2ccccc12
inactive: [1] 22.1% | [2] 19.3% | [3] 9.9% | [4] -4.4% | [5] 36.4% | [6] 42.5%

CCc1cccc(CC)c1N1C(=O)CC(Sc2ccccc2N)C1=O (stereo not given)
inactive: [1] -18.1% | [2] -16.3% | [3] -14.8% | [4] -0.85% | [5] -9.5% | [6] -25.8%

c1ccc2nc3c(cc2c1)NCC3
inactive: [1] -2.3% | [2] 5.15% | [3] -14.4% | [4] -22.6% | [5] -8.25% | [6] -20.9%

N#CC(NNC(=O)Cc1ccccc1)c1ccc(O)cc1 (stereo not given)
inactive: [1] -18.1% | [2] -22.6% | [3] -37.1% | [4] -7.05% | [5] -25.6% | [6] -32.5%

CCOC(=O)CSCC(C)C(=O)OC (stereo not given)
inactive: [1] -0.3% | [2] -0.5% | [3] -2.7% | [4] 7.2% | [5] 2.5% | [6] 2.25%

Cc1cc(=O)[nH]c(NNC(C#N)c2ccc(O)cc2)n1 (stereo not given)
inactive: [1] -26% | [2] -51.3% | [3] -48.4% | [4] -7.6% | [5] -18.6% | [6] -41.8%

O=C(Nc1nccs1)c1ccccc1F
inactive: [1] 3.8% | [2] -0.9% | [3] -12.2% | [4] -53.3% | [5] -8.45% | [6] -3.15%

COc1ccc(C(=O)c2ccc(Br)s2)cc1
inactive: [1] 5.9% | [2] -6.65% | [3] 12.8% | [4] -14.4% | [5] 13.8% | [6] 33%

O=C(Oc1cccc(OC(=O)c2ccccc2O)c1)c1ccccc1O
inactive: [1] -1.05% | [2] -7.95% | [3] 9.8% | [4] -30.8% | [5] 25.9% | [6] -5.35%

OCCC1CCCCN1 (stereo not given)
inactive: [1] 9.25% | [2] -8.4% | [3] -20.4% | [4] -18.4% | [5] -0.75% | [6] 54.5%

NC(=O)c1c(NC=O)ncn1C1OCC(O)C(O)C1O (stereo not given)
inactive: [1] -7.95% | [2] -3.85% | [3] 2% | [4] -42% | [5] -1.3% | [6] 12.8%

Cc1cc(=O)n2nc(CCl)sc2n1
inactive: [1] 9.65% | [2] 10.2% | [3] 6.15% | [4] -8% | [5] 11.3% | [6] 10.1%

O=C(c1ccccc1)N1CCC(Nc2nccs2)O1 (stereo not given)
inactive: [1] -37.4% | [2] -26.1% | [3] -11.4% | [4] -9.75% | [5] -8.15% | [6] -2.35%

O=C(O)CC(C(=O)O)C(Cc1ccccc1)c1ccccc1 (stereo not given)
inactive: [1] -10.2% and 22.4% | [2] -4.25% and 10.9% | [3] 0.35% and 10.1% | [4] -0.05% and 5.95% | [5] -1.6% and 10.1% | [6] -3.15% and -6.55%

CCOP(=O)(C/C(=N/NC(C)(C)C)C(=O)Nc1nc2ccc(C)cc2s1)OCC
inactive: [1] -14% | [2] 3.7% | [3] -26.1% | [4] -30.4% | [5] -0.5% | [6] -18.6%

CCOC(=N)n1c(=O)n(C2=NCCN2)c2ccccc21
inactive: [1] 0.45% | [2] 0.35% | [3] -48.5% | [4] 1.95% | [5] 22.2% | [6] -43.8%

CCCCCCCNC(=O)C(C)Br (stereo not given)
inactive: [1] 17.6% | [2] 26.6% | [3] 16.6% | [4] -41.9% | [5] 19.7% | [6] 22.1%

COc1cc(CCCC(C(=O)O)C(=O)O)cc(OC)c1OC
inactive: [1] 14.2% | [2] -13.3% | [3] -11.9% | [4] 15.8% | [5] -0.9% | [6] 11.7%

[Mn+2].[NH-]C(Cc1ccc(O)cc1)C(=O)O.[NH-]C(Cc1ccc(O)cc1)C(=O)O (stereo not given)
inactive: [1] 0.35% | [2] 15.3% | [3] -10.5% | [4] -19.1% | [5] 0.95% | [6] -13%

O=C1CN(c2cccc(C(F)(F)F)c2)C(=O)CN1/N=C/c1ccc[nH]1
inactive: [1] -27.7% | [2] -3.25% | [3] 9.45% | [4] 15.8% | [5] -7.1% | [6] -5.4%

O=C(O)CCCCC1CCCCC1
inactive: [1] 53.1% | [2] 17.1% | [3] 38.8% | [4] 17.1% | [5] 33.6% | [6] 43.1%

CCN(CCNS(C)(=O)=O)c1ccc(N)c(C)c1
inactive: [1] -15.3% and -11.2% | [2] -17.2% and -6.1% | [3] -23.1% and -14.5% | [4] 1.5% and -19.1% | [5] -17.9% and 1.95% | [6] -4.05% and 6.35%

C#CCSC(=S)NNc1ccccc1
inactive: [1] 33.1% | [2] 29.1% | [3] 33.1% | [4] 6.2% | [5] 60.8% | [6] 24.8%

Cc1ccc(-c2cc(-c3ccccc3)c(C#N)c(=O)n2C2OC(CO)C(O)C(O)C2O)cc1 (stereo not given)
inactive: [1] -6.55% | [2] -0.3% | [3] 2.25% | [4] 28.1% | [5] 8.65% | [6] 2.95%

CCOC(=O)C1=C(O)c2ccccc2C(=O)C1=O
inactive: [1] 7.35% | [2] 3.8% | [3] 21.6% | [4] 11.3% | [5] 13.2% | [6] 8.95%

Cn1c2ccccc2c(=O)c2[nH]c3ccccc3c21
inactive: [4] 63.5%
active: [1] 77.1% | [2] 78.5% | [3] 84.2% | [5] 83.3% | [6] 76.8%

CCCCCCCCC(O)C#CC(O)CCCCCCCC (stereo not given)
inactive: [1] -18% | [2] -20.9% | [3] -5.6% | [4] -12.9% | [5] -12.6% | [6] -8.85%
